These results are taken from PubChem BioAssay (NCATS).

The test system of test [1] is Zika virus NS2B-NS3 protease (unlinked complex). In words: Primary screen GU Rhodamine qHTS for Zika virus inhibitors: Unlinked NS2B-NS3 protease assay (AID 1347159). Note: nearly all actives have a fitted effect of over 60% in size. The method, boiled down:
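Percent inhibition came from the 15-min rise in Rhodamine110 fluorescence (1.5 microM substrate, ~15% conversion), normalized to no-inhibitor and no-enzyme wells and Hill-fitted. Unlinked protease, 25 nM, pH 8.0 Tris buffer; compounds up to 114 microM, 15-min preincubation.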
In general terms: qHTS replaces the single test concentration by a dilution series.

In test [2] the test system is Zika virus NS2B-NS3 protease (linked construct). In words: Primary screen NINDS Rhodamine qHTS for Zika virus inhibitors (AID 1347160). Note: nearly all actives have a fitted effect of over 55% in size. An outline of the steps: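 Rhodamine110-peptide cleavage (1.5 µM substrate) by 25 nM linked NS2B-NS3 enzyme at pH 8.0 (Tris, Tween 20), after 15 min RT preincubation with compounds; 15-min fluorescence change normalized to controls and Hill-fitted.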

SMILES strings stand for the structures. Records with an inconclusive call do not appear. Values without a mark were called inactive. The source made the active and inactive calls. Calls come from the whole dose curve; as a rule, active = well fitted inhibition curve with a large enough effect; inconclusive = small, poorly fitted or top-dose-only effect; inactive = no such curve, though single readings can be large or run the other way.
Potency is the fitted concentration of half-maximal effect.

On to `C=C[C@](C)(CC/C=C(\C)C(=O)O)O[C@@H]1OC[C@H](O)[C@H](O)[C@H]1O`, for which the Potency was 25.1 µM (active) in test [1] and 12.6 µM (active) in test [2].

As to `CC1(CO)CC[C@]2(C(=O)O[C@@H]3O[C@H](CO)[C@@H](O)[C@H](O)[C@H]3O)CC[C@]3(C)C(=CCC4[C@@]5(C)CC[C@H](O[C@@H]6O[C@H](C(=O)O)[C@@H](O)[C@H](O)[C@H]6O)C(C)(C)C5CC[C@]43C)C2C1` (stereo not given in full), the Potency entry in test [1] and in test [2] was “inactive” in each case.

As for `COc1cc(/C=C/C(=O)OC(C)(C)C(OC2OC(CO)C(O)C(O)C2O)C(=O)OCc2ccc(OC3OC(CO)C(O)C(O)C3O)cc2)ccc1O` (stereo not given), the Potency result in test [1] and in test [2] was “inactive” in each case.

For the compound `COc1ccccc1CC(C(=O)O)N(C)C(=O)c1ccccc1` (stereo not given), the Potency result in test [1] and in test [2] was “inactive” throughout.

For `CCOc1ccc(C(Nc2ccccn2)c2ccc3ccc(C)nc3c2O)cc1C` (stereo not given), the Potency entry in test [1] and in test [2] was “inactive” throughout.

Regarding `c1ccc(C(OC2CCN(CCCc3nn[nH]n3)CC2)c2ccccc2)cc1`, the Potency entry in test [1] and in test [2] was “inactive” throughout.

As for `O=C(/C=C/c1ccc(O)cc1)OCC1=CC2OC(=O)C3=CO[C@@H](O[C@@H]4O[C@H](CO)[C@@H](O)[C@H](O)[C@H]4O)[C@H]1[C@@H]32` (stereo not given in full), the Potency entry in test [1] and in test [2] was “inactive” throughout.

Take `CC1(C)OC(=O)C(OCC2CC2)=C1c1ccc(S(C)(=O)=O)cc1`: the Potency entry in test [1] and in test [2] was “inactive” in each case.

With `C=CC1(C)CC(OC(=O)C(=C)C(O)COC(C)=O)C(C(=C)C(=O)OC)C(O)C1C(=C)CO` (stereo not given), the Potency entry in test [1] and in test [2] was “inactive” in each case.

In the case of `CCOC(=O)[C@H](CCc1ccccc1)N[C@@H](C)C(=O)N1C2CCCCC2C[C@H]1C(=O)O` (stereo not given in full), the Potency entry in test [1] and in test [2] was “inactive” each time.

Consider `CCCn1cnc2c(NCc3ccccc3)nc(N[C@H](CC)CO)nc21`, for which the Potency result in test [1] and in test [2] was “inactive” each time.

For the compound `C[C@@H]1C/C=C/C=C\C=C\C=C\[C@H](O[C@@H]2O[C@H](C)[C@@H](O)[C@H](N)[C@@H]2O)C[C@@H]2O[C@](O)(C[C@@H](O)C[C@H]3O[C@@H]3/C=C/C(=O)O1)C[C@H](O)[C@H]2C(=O)O`, the Potency entry in test [1] and in test [2] was “inactive” in each case.

In the case of `CCC(=O)O[C@]1(C(=O)CCl)[C@@H](C)C[C@H]2[C@@H]3C[C@H](F)C4=CC(=O)C=C[C@]4(C)[C@@]3(F)[C@@H](O)C[C@@]21C`, the Potency entry in test [1] and in test [2] was “inactive” each time.

On to `C=CC(C)(C)C1(CC2NC(=O)C3CCCN3C2=O)C(=O)Nc2cc3c(cc21)C=CC(C)(C)O3` (stereo not given), for which the Potency result in test [1] and in test [2] was “inactive” each time.

Turning to `COc1cc(/C=C/C(=O)OC[C@H]2O[C@H](O[C@]3(CO)O[C@H](CO)[C@@H](O)[C@@H]3O)[C@H](O)[C@@H](O)[C@@H]2O)cc(OC)c1O`, the Potency entry in test [1] and in test [2] was “inactive” in each case.

With `OC[C@H]1O[C@@H](OC(CCCCc2ccc(O)cc2)CCc2ccc(O)cc2)[C@H](O[C@@H]2OC[C@](O)(CO)[C@H]2O)[C@@H](O)[C@@H]1O` (stereo not given in full), the Potency result in test [1] and in test [2] was “inactive” each time.

Turning to `CC(=O)N(O)CCCCCN1C(=O)CCC1=O`, the Potency result in test [1] and in test [2] was “inactive” in each case.

`CC(/C=C/C1(O)C(C)CC(O)CC1(C)C)OC1OC(CO)C(O)C(O)C1O` (stereo not given): the Potency result in test [1] and in test [2] was “inactive” in each case.

As to `C[C@H]1CN(C[C@H](Cc2ccccc2)C(=O)NCC(=O)O)CC[C@@]1(C)c1cccc(O)c1`, the Potency entry in test [1] and in test [2] was “inactive” each time.

On to `C[C@@H]1CC[C@]2(C)C3(C)CC[C@@]2(OC3=O)[C@@]12C[C@H](c1ccoc1)OC2=O`, for which the Potency entry in test [1] and in test [2] was “inactive” in each case.

As to `C=CC(C)(C)C12CC3C(=O)NC(Cc4cnc[nH]4)C(=O)N3C1Nc1ccccc12` (stereo not given), the Potency result in test [1] and in test [2] was “inactive” in each case.

On to `COC(=O)C1=COC(O[C@@H]2O[C@H](CO)[C@@H](O)[C@H](O)[C@H]2O)/C(=C\COC(=O)c2ccc(OC3OC(CO)C(O)C(O)C3O)c(OC)c2)C1CC(=O)OCCc1ccc(O)cc1` (stereo not given in full), for which the Potency result in test [1] and in test [2] was “inactive” each time.

For the compound `C/C(=C\CCC(C)(O)c1ccc(C)cc1)C(=O)O` (stereo not given), the Potency result in test [1] and in test [2] was “inactive” each time.

Consider `CCC(NC(=O)CC(NC(=O)C(CO)NC(=O)C(CC)NC(=O)c1ccc[nH]1)c1ccccc1)C(=O)O` (stereo not given), for which the Potency entry in test [1] and in test [2] was “inactive” in each case.

On to `CC(C)(O)CNc1nc(Nc2ccnc(C(F)(F)F)c2)nc(-c2cccc(C(F)(F)F)n2)n1`, for which the Potency entry in test [1] and in test [2] was “inactive” each time.

`C[C@@H]1O[C@@H](O[C@H]2[C@H](OC(=O)C34CCC(C)(C)CC3C3=CCC5C6(C)CC(O)C(O[C@@H]7O[C@H](CO)[C@@H](O)[C@H](O)[C@H]7O)C(C)(C(=O)O)C6CCC5(C)C3(CO)CC4)O[C@H](C)[C@H](O)[C@@H]2O)[C@H](O)[C@H](O)[C@H]1O[C@@H]1OC[C@@H](O)[C@H](O)[C@H]1O` (stereo not given in full): the Potency result in test [1] and in test [2] was “inactive” throughout.

Take `CC1(C)CC2C(O)C3=C(CC(C)(O)C2C1)C(=O)OC3O` (stereo not given): the Potency entry in test [1] and in test [2] was “inactive” each time.

With `O=C(/C=C/c1ccc(O)cc1)OC[C@H]1O[C@@H](OC(=O)/C=C/c2ccccc2)[C@H](O)[C@@H](O)[C@@H]1O`, the Potency result in test [1] and in test [2] was “inactive” in each case.

For the compound `CC(C)CNC(=O)/C=C/CCCCc1ccc2c(c1)OCO2`, the Potency result in test [1] and in test [2] was “inactive” throughout.

Regarding `CC(=O)N1c2ccccc2C2(O)CC3C(=O)NC(CC(C)C)C(=O)N3C12` (stereo not given), the Potency entry in test [1] and in test [2] was “inactive” throughout.
